High-throughput results deposited in PubChem BioAssay by National Center for Advancing Translational Sciences (NCATS).
Rab9 promoter act = activators of Rab9 promoter; Huh7 Rab9 promoter-luciferase reporter, luminescence, 24 h; Potency, µM (series often up to 9.22 µM), for inactives: at the top dose activation, negative = inhibition, hits mostly activators; hit rate 2.8% among 320,000; AID 485297; further: % of control where 0% means no effect; nearly all actives have a fitted effect of over 60% in size
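Huh7 cells stably carrying Rab9 promoter–luciferase reporter, plated 1500 cells/well, compound added after 2 h and incubated 24 h at 37 °C; luciferase luminescence then read after 10 min with detection reagent.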
SMN2 splice enh = SMN2 splice variant enhancement | HEK293 SMN2-luciferase splicing reporter, luminescence, 30-36 h | hit rate 2.8% among 210,000 | Potency, µM (series often up to 46.1 µM), inactives show at the top dose activity change, positive = activation, most hits filed as activators | AID 1458; further: % of control where 0% means no effect; nearly all actives have a fitted effect of over 55% in size
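qHTS luciferase splicing reporter: luminescence rises when SMN2 exon 7 is included in transfected HEK293 cells. Compound exposure lasted 30-36 h at 37C, with 4.5 mM final sodium butyrate as control, followed by a ONE-Glo read.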
ELG1 genotoxic = induces genotoxicity in HEK293T cells with luciferase-tagged ELG1; HEK293T ELG1-luciferase reporter, luminescence, 16 h; Potency, µM (titrated, usually from 46 µM), inactives show at the highest dose activity change, positive = activation, most hits filed as activators; hit rate 1.3% among 330,000; AID 504466; further: % of control where 0% means no effect; nearly all actives have a fitted effect of over 60% in size
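DMSO vehicle served as control against compound-treated ELG1-luciferase HEK293T cells; exposure lasted 16 hr at 37 °C and 5% CO2, followed by ONE-Glo luminescence detection after 30 min.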
NPC1 promoter act = activates the NPC1 promoter; Huh7 NPC1 promoter luciferase reporter, 24 h; Potency, µM (series often up to 9.22 µM), without a hit: at the highest dose activation, actives largely listed as activators; hit rate 2.4% among 320,000; AID 485313; further: % of control where 0% means no effect; nearly all actives have a fitted effect of over 60% in size
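Luminescence read-out of NPC1 promoter-driven luciferase in stably transfected Huh7 cells; compounds delivered in DMSO and left 24 h at 37C, 5% CO2, qHTS titration format.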
KinaseGlo FLuc = Kinase-Glo luciferase inhibition (counter-screen); Q27757; Kinase-Glo luciferase, ATP luminescence, 8 min; Potency, µM (series often up to 38.3 µM), for inactives: top-dose activity change, negative = inhibition, usual class: inhibitors; hit rate 0.28% among 200,000; AID 1379; further: on the % scale 0 is the no-effect control and ±100 the full control effect; nearly all actives have a fitted effect of over 60% in size
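Recombinant Kinase-Glo luciferase, 10 uM ATP (linear range), luciferin; imidazole pH 7.2 / KCl / MgCl2 / Tween / BSA buffer; 8 min RT; luminescence.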
FLuc modulator = inhibits or activates purified firefly luciferase, miR-21 counter-screen; purified FLuc, Km substrates, luminescence inhibition; Potency, µM (top dose mostly 57.5 µM), without a hit: at the top dose activity change, negative = inhibition, most hits filed as inhibitors; P08659; hit rate 6.9% among 360,000;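 further: plate controls were vehicle for no effect and reference inhibitor for full effect; nearly all actives have a fitted effect of over 55% in size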
Target sequence (P08659 whole entry, looked up): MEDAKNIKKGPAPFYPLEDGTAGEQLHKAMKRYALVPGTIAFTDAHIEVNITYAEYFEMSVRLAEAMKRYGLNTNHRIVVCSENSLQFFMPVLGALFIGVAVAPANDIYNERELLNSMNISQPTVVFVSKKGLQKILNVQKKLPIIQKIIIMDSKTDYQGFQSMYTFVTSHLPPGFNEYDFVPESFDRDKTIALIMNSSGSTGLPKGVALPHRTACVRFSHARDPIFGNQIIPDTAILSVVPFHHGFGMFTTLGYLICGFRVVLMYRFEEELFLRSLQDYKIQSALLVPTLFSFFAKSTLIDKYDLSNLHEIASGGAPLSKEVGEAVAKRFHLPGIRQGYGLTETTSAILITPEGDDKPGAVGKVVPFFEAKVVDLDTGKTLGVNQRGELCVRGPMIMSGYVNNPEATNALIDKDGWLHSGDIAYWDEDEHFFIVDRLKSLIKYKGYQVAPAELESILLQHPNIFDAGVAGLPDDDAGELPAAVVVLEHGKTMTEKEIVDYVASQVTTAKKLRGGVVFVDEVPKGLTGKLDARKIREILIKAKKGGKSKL
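Purified P. pyralis luciferase (10nM final) with 10uM D-luciferin and 10uM ATP (Km levels) in 50mM Tris acetate pH 7.5, 10mM Mg acetate, 0.01% Tween-20, 0.05% BSA; qHTS 6-point titration, ~60 µM downward; luminescence read.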
* marks the source's active call; other numbers are inactive results; ? = inconclusive; . = no result given; [ ] = dose if it differs, or a comment. Sampled rows, rich in hits. Any-hit rate of the full collection: about 7.4%. The call rests on the fitted dose curve; in most records, active means well fitted curve in the direction sought with a large enough effect; inconclusive means small, poorly fitted or top-dose-only effect, or another doubt; inactive means no such curve, though single readings can be large; an effect the other way counts as inactive or inconclusive. Potency means the concentration at half of the fitted maximal effect.

SMILES	Rab9 promoter act	SMN2 splice enh	ELG1 genotoxic	NPC1 promoter act	KinaseGlo FLuc	FLuc modulator
O=C(Nc1ccc([N+](=O)[O-])cc1)Nc1ccc2c(c1)OCCO2	0.79µM*	6.3µM*	-6%	1µM*	3%	2.1µM*
O=C(CSc1nnc2ccccn12)c1ccc2c(c1)OCCO2	1µM*	11µM*	2.9µM*	1.1µM*	-11%	4.8µM*
CC(=O)N(Cc1cccnc1)c1cccc(-c2nc3ccccc3s2)c1	-17%	.	2%	3%	-2%	-15%
CC(=O)c1ccc(/C=C/c2nc3ccccc3n2C)o1	1µM*	.	16µM*	1.3µM*	.	5.4µM*
Cc1ccc(C(=O)O)c(C(=O)Nc2nc3ccccc3s2)c1	20%	.	6%	19%	.	15µM*
Cc1ccc(OCc2ccc([N+](=O)[O-])cc2)c([N+](=O)[O-])n1	20%	.	21%	20%	.	-2%
CCOC(=O)C(=O)Nc1ccc(Oc2ccccc2)cc1	-27%	5%	4%	-3%	-8%	15µM*
COc1ccc(-c2cc3ncc(C)n3c(Nc3ncccc3C(N)=O)n2)cc1OC	-17%[46.1 µM]	.	.	-10%[46.1 µM]	.	.
COc1ccc(-n2ncc3c(NCc4ccco4)ncnc32)cc1	1.4µM*	?	?	2.2µM*	-1%	9.5µM*
CC1CCC(Nc2nc3c(-c4ccc(Cl)cc4)nnn3c3ccccc23)CC1 (stereo unspecified)	.	-10%	.	.	.	1%
COc1ccc(NC(=O)c2ccc3c(c2)C(=O)N(CC2CCCO2)C3=O)cc1 (stereo unspecified)	-5%	.	-1%	-7%	.	?
COc1ccc(OC)c(-c2csc(NC(=O)Cc3cccs3)n2)c1	-3%	-22%	0%	-4%	0%	13µM*
CC(C)c1nc2ccc(C(=O)NCCCN3CCN(c4ccccc4F)CC3)cc2o1	.	.	.	.	.	5%
O=C(O)/C(=C\c1ccc(-c2ccccc2[N+](=O)[O-])o1)c1ccccc1	6%	.	4%	1%	.	21µM*
Cc1nc(-c2ccc(O)c(O)c2)cs1	29%	2%	23%	-7%	-5%	-18%
CCc1ccc(NC(=O)c2sc(-n3nc(C)c(CCC(C)C)c3C)nc2C)cc1	.	.	.	.	.	3%
CC(Oc1ccccc1)C(=O)Nc1nc2c(s1)C(=O)CC(C)(C)C2 (stereo unspecified)	-2%	-20%	1%	1%	-5%	-8%
C=CCSc1ncc(-c2ccccc2)cn1	26%	11%	15%	24%	-4%	15µM*
CC(C)CN1C(=O)c2ccc(NC(=O)C3CC3)cc2C1=O	11%	.	-1%	21%	.	2%
CCc1ccc(-n2nc(CO)c(C(=O)NCCCCc3ccccc3)n2)cc1	.	5%	.	.	.	?
CCOC(=O)C1OC1C(=O)NC(CC(C)C)C(=O)NCCC(C)C (stereo unspecified)	.	-11%	.	.	.	.
NC(=O)C1CCN(S(=O)(=O)c2ccc(N3CCCCS3(=O)=O)cc2)CC1	.	.	.	.	.	0%
O=C(N/N=C/c1ccc[nH]1)c1cc(-c2cccs2)nc2ccccc12	-1%	1%	-15%	-5%	1%	15µM*
COc1ccc(NC(=O)c2ccc3c(c2)N(C)CCS3)cc1	4µM*	.	?	2µM*	.	3.4µM*
CC1(C)Oc2cc3oc(=O)ccc3cc2C[C@@H]1O	.	.	9%	.	.	.
SMILES	Rab9 promoter act	SMN2 splice enh	ELG1 genotoxic	NPC1 promoter act	KinaseGlo FLuc	FLuc modulator
COc1ccc(OCC(=O)N/N=C(\C)c2cccs2)cc1	-1%	.	7%	0%	.	?
CCOC(=O)C1(Cc2cccc(OC)c2)CCCN(C(=O)CCN2CCCO2)C1 (stereo unspecified)	3.2µM*	.	23µM*	3.5µM*	.	15µM*
COc1cc(C(=O)Nc2nc3ccccc3[nH]2)cc(OC)c1OC	-2%	15%	-1%	7%	2%	?
CCOc1ccc(C(=O)N2CCCC2)cc1	1%	7%	3%	-2%	0%	0%
Cc1cc(NC(=O)c2ccc(C)c(C)c2)no1	2.8µM*	.	?	3.5µM*	.	24µM*
Nc1ccccc1C(=O)C[C@@H](N)C(=O)O	.	0%	.	.	.	.
O=C(N/N=C/c1c(O)ccc2ccccc12)c1[nH]ncc1Br	-18%	-79%	?	-7%	2%	6.7µM*
NC(=O)c1cn(-c2ccccc2)nc1-c1cccnc1	-3%	10%	-5%	3%	-4%	-3%
Cc1ccccc1CSc1cn(CC(=O)N2CCCCC2)c2ccccc12	.	.	.	.	.	-19%
CCN(C(=O)/C=C/c1ccc2c(c1)OCO2)c1ccccc1	14%	-8%	1%	8%	-5%	?
Cc1ccc(-c2nnc(SCC(=O)Nc3ccc4c(c3)oc3ccccc34)n2C)c(Cl)c1	3%	-83%	0%	8%	-2%	9.5µM*
O=C(/C=C/c1ccc(O)cc1)c1ccccc1O	.	-115%	.	.	4.5µM*	.
O=C(COc1ccc(Cl)cc1)Nc1ccccc1Cl	-4%	.	?	16%	.	17µM*
Cc1cccc(N=C2NN=C(c3ccccc3F)CS2)c1C	?	26%	18%	?	-1%	19µM*
